# Data: PubChem BioAssay AID493011 (Sanford-Burnham Center for Chemical Genomics, 2011)
# Several values for one entry are separate records, joined by “and”; a condition that tells them apart may be missing. Equal values may be shown once. Hit rate of the full screen: of about 330,000 compounds, about 1,400 (0.42%) were called active. The sample holds actives, similar compounds and a random draw of the others, so the mix is not that of the screen. Unmarked numbers belong to inactive results.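 How the source made its calls: active means at least 40% inhibition at 20 µM here, with at most 30% in a related deaminase screen; inactive means the rest.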
# Target: DNA dC->dU-editing enzyme APOBEC-3A (Homo sapiens) (UniProt P31941)
# Sequence (P31941 whole entry, looked up): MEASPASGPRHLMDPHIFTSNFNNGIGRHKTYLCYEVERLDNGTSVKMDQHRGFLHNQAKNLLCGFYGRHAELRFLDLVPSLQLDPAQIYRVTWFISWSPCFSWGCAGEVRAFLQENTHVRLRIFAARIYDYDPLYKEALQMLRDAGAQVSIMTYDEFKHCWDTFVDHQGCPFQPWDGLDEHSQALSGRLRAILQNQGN
# Assay: APOBEC3A ssDNA deaminase inhibitors, primary screen, selectivity assay for APOBEC3G inhibitor project, biochemical, FAM/TAMRA oligo cleavage fluorescence (AID 493011);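 further: plate controls were A3A with DMSO for no effect and wells lacking A3A enzyme for full effect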
# Conditions: recombinant A3A, FAM/TAMRA ssDNA deamination fluorescence; at 20 µM; hits give high values
row,Compound,inhibition
1,COc1ccc(CC(=O)N2N=C(C)CC2(O)C(F)(F)F)cc1 (stereo unspecified),-1.7%
2,Cc1ccc(N/N=C2\COC(C)(C)CC2=O)cc1,-3.88%
3,O=C(N/N=C\c1cc(Br)c(Br)o1)C1COc2ccccc2O1 (stereo unspecified),13.8%
4,CCOc1ccc(C)cc1S(=O)(=O)NC1CCCCCC1,0.216%
5,COc1ccc(C2c3ccc(O)cc3Oc3ncn(CCCO)c(=N)c32)cc1OC (stereo unspecified),1.57%
6,Cc1csc(SCC(=O)Nc2sccc2C#N)n1,67.3% (active)
7,C/C(=C\c1ccco1)CN1CCC(N2CCC(C(=O)N3CCOCC3)CC2)CC1,-1.12%
8,O=C1C2C3C=CC(C4CC34)C2C(=O)N1c1nccs1 (stereo unspecified),0.014%
9,COc1cc(NC(=S)N2CCCC(C)C2)c(OC)cc1Cl (stereo unspecified),-2.12%
10,CCN1C(=NCC(C)C)N[C@@H](CCc2ccccc2)[C@H](C(=O)NCC(C)C)[C@H]1C,53.8% (active)
11,CN(c1ccccc1)S(=O)(=O)c1cc(C(=O)Nc2nc3ccccc3[nH]2)ccc1Cl,2.16%
12,CC(Oc1ccc(F)cc1)C(=O)N1CCN(c2ncccn2)CC1 (stereo unspecified),3.53%
13,CSc1nnc(-c2ccncc2)n1CCCN1CCCC1=O,63% (active)
14,CCOC(=O)c1ccccc1NC(=O)CSc1nc2ccccc2c(=O)[nH]1,1.48%
15,CO/N=C(\C(=O)N[C@@H]1C(=O)N2C(C(=O)O)=C(COC(C)=O)CS[C@H]12)c1csc(N)n1 (stereo in doubt),2.73% and 21.9% and -0.539%
16,COc1ccccc1NC(=O)Nc1nnc(Cc2ccc(F)cc2)s1,0.132%
17,COCCN1C(=O)N[C@@H](CCc2ccccc2)[C@H](C(C)=O)[C@H]1C,0.644%
18,CCOC(=O)c1ccc(NC(=O)Cn2cnc3cc(C)c(C)cc32)cc1,3.16%
19,COc1ccc(C)cc1NC(=O)CNCc1cccs1,-2.55%

row,Compound,inhibition
1,CC(=O)c1sc2nc(SCC(=O)N3CCCCC3)[nH]c(=O)c2c1C,2.37%
2,O=C(COC(=O)c1cnc(Cl)c(Cl)c1)NCc1ccco1,50.6% (active)
3,Cc1ccc(-c2ccc(=O)n(CC(=O)NCCCN3CCCCC3)n2)cc1,-1.5%
4,COc1ccc(NC(=O)CSc2nc(C)cs2)cc1,3.79%
5,CCOC(=O)c1ccc(NC(=O)CSc2ncccn2)cc1,66.1% (active)
6,CS(=O)(=O)NCc1ccc(C(=O)NCc2ccccc2)cc1,-3.29%
7,CCn1c(SCC(=O)Nc2cccc(F)c2)nnc1-c1cc2cc(Br)ccc2o1,49.5% (active)
8,c1ccc(C(c2ccccc2)N2CCN(Cc3nnnn3C3CCCCC3)CC2)cc1,-5.77%
9,COc1ccc(-c2cc(C(=O)N/N=C/c3cccnc3)c3ccccc3n2)c(OC)c1,1.62%
10,CC(C)c1ccc(C(=O)NCCCc2ccccc2)cc1,-3.9%
11,COc1ccc2[nH]c(=O)c(CNc3ccc(C)c(C)c3)cc2c1,0.515%
12,CNc1ccc([N+](=O)[O-])cc1C(=O)O,43.2% (active)
13,COc1ccc(Cc2cc(-c3ccc(F)cc3)n[nH]c2=O)cc1,-4.85%
14,CCN(CC)CCOC(=O)c1ccc(NC(=O)CNC(=O)c2ccccc2)cc1,49.1% (active)
15,COc1ccc(N2C(=O)CC(Nc3ccc(F)cc3)C2=O)c([N+](=O)[O-])c1 (stereo unspecified),-1.69%
16,Cc1ccc(C(=O)N/N=C\c2cc(Br)c(Br)o2)cn1,44.2% (active)
17,NC(=O)c1ncc(C(F)(F)F)cc1Oc1ccc(F)cc1,2.03%
18,CCCCN(C(=O)c1ccc2ccccc2c1)c1c(N)n(CCCC)c(=O)[nH]c1=O,-4.05%
19,CC1CN(C2CCN(C(=O)COc3ccccc3)CC2)CC(C)O1 (stereo unspecified),-6.23%

row,Compound,inhibition
1,O=C(CSc1ccc([N+](=O)[O-])cn1)Nc1ccc(N2CCOCC2)c(Cl)c1,-1.64%
2,COc1ccc(C)cc1NC(=O)CCCN1C(=O)NC(C)(C)C1=O,47.3% (active)
3,O=C(NCCCn1ccnc1)c1cc(Br)c(Br)s1,-1.2%
4,CCOc1ccc(C(=O)CCN2CCOCC2)cc1,-4.07%
5,CCN(CC)c1ccc(S(=O)(=O)N2CCCCC2)cc1NC(=O)C1=COCCO1,-3.33%
6,CSc1ccccc1NC(=O)c1cnc2sc(C)cn2c1=O,0.854%
7,COc1ccc(S(=O)(=O)N2CCCC(C(=O)Nc3ccc(NC(=O)c4ccccn4)cc3)C2)cc1 (stereo unspecified),0.311%
8,CC(=O)Nc1ccc(S(=O)(=O)Oc2ccc(/C=N/N=C3/NC(=O)C(CC(=O)O)S3)cc2)cc1 (stereo unspecified),-1.33%
9,CN(CCOc1ccc(Br)cc1)CC(=O)Nc1cccc(S(=O)(=O)NC2=NCCC2)c1,-4.16%
10,CCn1c(CNC(=O)c2ccco2)nnc1SCC(=O)Nc1cccc(F)c1,0.913%
11,O=C(CN1CCN(S(=O)(=O)c2cc(Cl)ccc2Cl)CC1)c1ccc(O)c(O)c1,-5.68%
12,COc1cc(/C=N/NC(=S)Nc2cccnc2)cc(OC)c1O,-4.38%
13,O=C(Nc1cccc(-c2nc3ccccc3[nH]2)c1)c1ccc(C(=O)Nc2cccc(-c3nc4ccccc4[nH]3)c2)cc1,52.5% (active)
14,COc1ccccc1CNC(=O)COC(=O)c1sc(C)nc1C,-1.57%
15,CN(C)S(=O)(=O)c1ccc(N2CCCC2)c(C(=O)Nc2cccc(F)c2)c1,-1.6%
16,Cc1ccccc1C1=N/C(=C/c2cccnc2)C(=O)O1,-1.12%
17,O=C(c1ccc(S(=O)(=O)NCc2ccco2)cc1)N1CCN(c2ccccc2)CC1,-1.4%
18,CC1CCCCC1NC(=O)NC(=O)COC(=O)C1=NN(c2ccccc2)C(=O)CC1 (stereo unspecified),1.05%
